# Assay outcomes: PubChem BioAssay, several laboratories
# Sampled rows, rich in hits. Any-hit rate of the full collection: about 4.7%.
# TIM10 inh = growth inhibitors of isogenic TIM10 control yeast, primary screen, counter-screen for tim10-1 yeast inhibitor project, luminescence, uHTS | inhibition, % at 10 µM | 330,000 tested, 1.4% active | S. cerevisiae TIM10 strain growth, BacTiter-Glo luminescence, 24 h | AID 463195, 2010;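 active = inhibition of 40% or more at the single tested concentration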;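 also: wild-type TIM10 isogenic control strain grown at permissive 25 °C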
# PfHsp90 set2 = growth inhibition of PfHsp90-expressing yeast, primary screen, antimalarial PfHsp90 inhibitor project, S. cerevisiae, BacTiter-Glo luminescence, single point, set 2; BacTiter-Glo ATP, 48 h; yeast lacking PDR1 and PDR3 efflux regulators; inhibition, % at 9.4 µM; 310,000 tested, 0.32% active; AID 504621, 2011;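 active = every replicate shows inhibition above about 80%, whatever the replicate mean, limit read from the data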;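 also: 0% = DMSO neutral controls and 100% = 20 µM radicicol positive controls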
# SKKanGAS inh = S. pyogenes SKKanGAS growth inhibitors in kanamycin, primary screen, streptokinase expression inhibitor project, SKKanGAS strain, BacTiter-Glo luminescence. 6 h. AID 1662, 2009. inhibition, % at 7.5 µM. 300,000 tested, 1.3% active;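 active = mean replicate score, as percent of positive control median, at least 50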;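 also: strain carries kanamycin resistance gene driven by streptokinase promoter and grows in 40 µg/ml kanamycin; loss of luminescence reflects streptokinase promoter inhibition or plain growth inhibition; 0% = median of DMSO wells and 100% = positive control at its reference dose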
# tim23-1 inh = growth inhibitors of tim23-1 mutant yeast, primary screen, luminescence, uHTS; S. cerevisiae tim23-1 growth, BacTiter-Glo luminescence, 24 h; inhibition, % at 20 µM; 330,000 tested, 1.3% active; AID 463212, 2010;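 active = growth inhibition of the mutant yeast at or above 50%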;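 also: temperature-sensitive mutant grown at 25 °C; plate controls were DMSO-treated mutant yeast for no effect and medium wells lacking yeast for full effect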
# ATG4B inh = ATG4B protease inhibitors, primary screen, biochemical, fluorescence, uHTS | ATG4B cleavage of LC3-PLA2, NBD-HPC fluorescence, 1 h | AID 504462, 2011 | Cysteine protease ATG4B (Homo sapiens), Q9Y4P1 | 340,000 tested, 0.51% active | inhibition, % at 8.33 µM; in the data active = inhibition above about 40%
# Target sequence (Q9Y4P1 whole entry, looked up): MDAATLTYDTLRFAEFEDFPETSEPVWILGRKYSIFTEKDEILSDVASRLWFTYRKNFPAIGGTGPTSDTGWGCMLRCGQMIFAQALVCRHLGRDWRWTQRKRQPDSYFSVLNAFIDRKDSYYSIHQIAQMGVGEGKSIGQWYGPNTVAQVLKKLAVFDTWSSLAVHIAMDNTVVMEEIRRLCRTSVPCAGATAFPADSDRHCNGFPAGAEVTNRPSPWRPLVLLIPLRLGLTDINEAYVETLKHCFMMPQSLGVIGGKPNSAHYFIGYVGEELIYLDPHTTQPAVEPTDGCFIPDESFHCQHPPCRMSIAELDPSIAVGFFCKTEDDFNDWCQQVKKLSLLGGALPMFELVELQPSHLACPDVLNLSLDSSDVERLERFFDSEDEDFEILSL
# tim10-1 inh = growth inhibitors of tim10-1 mutant yeast, primary screen, luminescence, uHTS; S. cerevisiae tim10-1 ts strain growth, BacTiter-Glo, 24 h; 330,000 tested, 2.2% active; inhibition, % at 20 µM;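 active = inhibition of at least 40%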;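 also: mutant grown at 25 °C; 0% = DMSO wells with yeast and 100% = wells holding no yeast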
# tim10-1 confirm = growth inhibitors of tim10-1 mutant yeast, confirmation, single concentration, luminescence, S. cerevisiae; shares compounds with tim10-1 inh; S. cerevisiae tim10-1 ts strain growth, BacTiter-Glo, 24 h; inhibition, % at 20 µM; 7,400 tested, 56% active;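 active = inhibition of yeast growth at or above a set limit in either of two repeat tests at 20 µM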;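 also: tim10-1 mutant grown at permissive 25 °C to find synthetic lethal compounds; 0% = DMSO yeast wells and 100% = medium wells without yeast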
# * marks the source's active call; other numbers are inactive results; x = no result shown.
SMILES,TIM10 inh,PfHsp90 set2,SKKanGAS inh,tim23-1 inh,ATG4B inh,tim10-1 inh,tim10-1 confirm
COCCn1c(=NC(=O)c2cc(-c3cccs3)nc3ccccc23)sc2cc(S(N)(=O)=O)ccc21,14.5,-7.3,36.5,24.3,-4.0,40.0,29.9*
O=C(NCc1cccnc1)/C(=C/c1ccc(-c2cccc(Cl)c2)o1)S(=O)(=O)c1ccccc1,32.4,13.8,-1.7,47.7,-4.1,44.5*,36.1*
CCN(CC)S(=O)(=O)c1ccc(NS(=O)(=O)c2ccc(C)c(C)c2)cc1,-1.2,4.9,1.3,8.6,-6.4,15.3,x
COc1cnc(-c2ccccn2)nc1Sc1ccccc1,13.5,-42.8,90.5*,48.4,12.3,41.3*,42.7*
COc1cc(CCC(=O)Nc2c(C(=O)N3CCN(c4ccccc4OC)CC3)oc3ccccc23)on1,24.3,-12.4,-3.5,38.8,2.6,42.4*,10.0
Cc1ccc2[nH]c(C(=O)N3CCCC(Nc4ccc(F)cc4)C3)cc2c1 (stereo not given),16.8,9.2,1.2,36.0,34.8,51.4*,2.7
COc1ccccc1N1CCN(C2CCCN(C(=O)c3cccc(-c4ccco4)c3)C2)CC1 (stereo not given),-12.9,-8.1,0.5,-20.8,25.5,-3.2,x
O=C(NNC(=S)Nc1ccc(Br)cc1)c1ccc(N2CCOCC2)c([N+](=O)[O-])c1,14.4,-25.0,27.0,27.8,9.7,44.2*,18.5
C/C(=N\NC(=O)c1ccc2c(c1)OCO2)c1ccc2c(c1)OCO2,-9.3,x,-3.9,11.3,-5.8,5.7,x
COc1cc(N2CCCC2)c(OC)cc1/C=C(/C#N)c1cccc(F)c1,x,1.7,-8.7,x,1.3,x,x
COc1cc(NC(=O)c2ccc(N3CCCC3=O)cc2)cc(OC)c1,5.7,-3.6,x,4.3,2.9,-16.5,x
COC(=O)C1CCN(C(=O)c2ccc3nc(-c4cccc(OC)c4)oc3c2)CC1,24.1,-12.8,31.7,30.0,-4.8,41.7*,30.8
c1ccc(C2C3=C(Nc4ncnn42)c2ccccc2CCC3)cc1 (stereo not given),6.0,-22.3,2.6,10.2,1.4,7.8,x
Nc1nonc1N/N=C/c1c(O)ccc2ccccc12,7.3,-5.5,21.8,12.3,-18.7,22.0,x
C[C@]12CCC(=O)C[C@@H]1CC[C@@H]1[C@@H]2CC[C@]2(C)C=CC[C@@H]12,9.9,7.2,13.7,32.7,-5.8,52.0*,69.7*
Cc1cc(N)n2ncc(-c3ccc(F)cc3)c2n1,23.5,-2.7,-20.2,40.1,-12.5,50.0*,38.8*
CC(C)OCCCNC(=O)c1cc(-c2cccs2)nc2ccccc12,5.8,12.1,3.4,26.6,-6.0,31.5,x
O=C(Nc1ccc2c(c1)OCO2)c1cccc2c1C(=O)N(Cc1cccnc1)C2,35.2,5.2,22.3,19.9,-10.8,42.9*,33.6*
Cc1c(C(=O)c2ccc(N(C)C)cc2)c2ccccn2c1CCC#N,20.5,-5.5,10.7,16.1,0.8,40.2*,12.3
Cc1cc2nc(Sc3c([N+](=O)[O-])nc(C)n3Cc3ccccc3)[nH]c2cc1C,25.3,0.5,0.4,37.4,4.4,43.3*,38.9*
O=S(=O)(c1ccccc1)N1CCSC1c1ccco1 (stereo not given),x,x,-5.8,x,-2.5,x,x
COc1ccc(NC(=O)CN(C)C(=O)C2CC(=O)N(c3ccc4c(c3)OCCO4)C2)cc1 (stereo not given),-7.6,x,-4.3,-39.8,1.3,-28.9,x
Cc1[nH]c2c(ccc3ccccc32)c1C1C(CCN)C1(C)C (stereo not given),29.2,x,9.4,48.5,-2.2,44.5*,32.5*
Cn1nnnc1SCC1=C(C(=O)O)N2C(=O)[C@@H](NC(=O)[C@H](O)c3ccccc3)[C@H]2SC1,10.3,-3.6,-1.8,-6.9,-9.4,12.0,x
COc1cnc(-c2ccccn2)nc1Oc1cccc(C(F)(F)F)c1,21.0,0.3,37.6,37.5,x,44.1*,21.8
SMILES,TIM10 inh,PfHsp90 set2,SKKanGAS inh,tim23-1 inh,ATG4B inh,tim10-1 inh,tim10-1 confirm
CC(=O)Nc1cccc2c1C(=O)N(c1cccc(C)c1)C2=O,-13.9,-11.4,-0.5,0.1,-12.6,29.6,x
CCOc1ccccc1NC(C)C(=O)Nc1cc(C(F)(F)F)ccc1N1CCOCC1 (stereo not given),33.4,-30.9,14.4,45.4,2.9,40.3*,24.6
Cc1cc(=O)[nH]c(N/N=C/C=C/c2ccccc2)n1,20.6,-2.8,-3.3,20.9,-7.7,18.5,x
Cc1ccc(NC(=O)CCSc2nnc(C)s2)cc1,-3.6,x,-2.0,-14.1,-5.5,9.1,x
CS(=O)(=O)N1CCC(Oc2ccccc2C(=O)N2CCCCC2CO)CC1 (stereo not given),8.3,13.1,2.3,6.6,3.1,-13.4,x
Cc1c(-c2ccccc2)sc(Br)c1C(=O)N1CCOCC1,13.9,-15.4,3.5,40.6,-11.9,47.8*,23.4
CC(=O)N1N=C(c2cccc([N+](=O)[O-])c2)OC1c1ccc(Cl)cc1Cl (stereo not given),23.4,x,9.2,35.3,-5.4,40.5*,14.4
O=C(COc1ncnc2c(Cl)cc(Cl)cc12)Nc1cc([N+](=O)[O-])ccc1Cl,-23.8,1.6,4.8,-10.6,0.2,15.1,x
CCCCOc1ccccc1P(=O)(O)CP(=O)(c1ccccc1)c1ccccc1,-3.3,-1.2,5.3,19.3,-8.8,13.9,x
CCCC(=O)NC(=S)Nc1ccccc1N1CCOCC1,22.1,19.1,2.8,28.2,-3.2,33.8,x
COCCn1c(-c2ccc(Br)cc2)csc1=Nc1cccnc1,-1.2,x,x,28.7,-9.3,41.5*,16.7
COc1ccccc1C(=O)NC(CCSC)C(=O)N1CCC(Cc2ccccc2)CC1 (stereo not given),4.3,-13.4,-0.2,2.5,8.9,1.1,x
COc1ccccc1NC(=O)Cn1nnc(C(=O)Nc2ccccc2)c1N,9.3,-1.1,-3.1,9.1,-5.1,-2.4,x
CC1CCN(S(=O)(=O)c2ccc3ccccc3c2)CC1,-0.8,-9.7,5.7,33.9,-1.2,43.8*,30.7*
Cc1ccc(C)c(N(C(=O)CCC(=O)Nc2cc(C)on2)C(C(=O)NC2CCCC2)c2ccco2)c1 (stereo not given),12.4,42.0,0.8,-5.6,4.2,4.3,x
COc1cccc(/C=N/NC(=O)CSc2nnc(C)n2-c2ccccc2)c1O,10.6,2.9,16.1,-12.0,-11.3,-3.8,x
Cc1ccc(C)c(NC(=S)NNC(=O)c2csc3c2CCC(C)C3)c1 (stereo not given),-13.0,-9.0,28.2,23.3,4.5,44.5*,34.4*
